PubChem BioAssay (EPA / NIEHS)
“And” between values parts separate entries of the source, which are not always exact repeats. Equal entries are not always repeated. Records with an inconclusive call do not appear. The source made the active and inactive calls. How the source made its calls: active means hit-call score of the fitted dose curve at least 0.9, where 1 is the maximum; inconclusive means response in the unintended direction; inactive means score below 0.9.

Each compound was assayed against Cellular tumor antigen p53 (Homo sapiens) (UniProt P04637) (assay: TOX21_p53_BLA_p4_ratio: Tox21 HCT-116 p53 Agonism Beta-lactamase Assay, Ratio, Phase 4 (AID 2283601)).
Cellular tumor antigen p53 (Homo sapiens), sequence (P04637 whole entry, looked up, the tested form may be a part): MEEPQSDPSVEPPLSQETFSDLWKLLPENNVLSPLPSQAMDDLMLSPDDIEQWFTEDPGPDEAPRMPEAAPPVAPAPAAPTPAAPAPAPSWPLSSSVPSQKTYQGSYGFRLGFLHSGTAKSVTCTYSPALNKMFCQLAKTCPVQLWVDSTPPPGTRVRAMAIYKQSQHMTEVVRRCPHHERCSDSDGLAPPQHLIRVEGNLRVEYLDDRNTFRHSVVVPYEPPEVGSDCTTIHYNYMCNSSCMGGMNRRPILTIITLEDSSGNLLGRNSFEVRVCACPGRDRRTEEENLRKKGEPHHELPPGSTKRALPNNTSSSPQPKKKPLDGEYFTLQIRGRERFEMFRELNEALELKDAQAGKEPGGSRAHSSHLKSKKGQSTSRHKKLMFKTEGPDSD
Description: TOX21_p53_BLA_p4 is a cell-based, single-readout assay that uses HCT116, a human intestinal cell line, […] in a 1536-well plate.TOX21_p53_BLA_p4_ratio is an assay readout measuring reporter gene via receptor activity and designed using inducible reporter (beta lactamase induction) detected with GAL4 b-lactamase reporter gene. The signal is derived from the ratio of cleaved (ch2) to uncleaved (ch1)reporter gene substrate used as the measure of target activity.Data from the assay component TOX21_p53_BLA_p4_ratio was analyzed into 1 assay endpoint. This assay endpoint, TOX21_p53_BLA_p4_ratio, was analyzed in the positive analysis fitting direction relative to DMSO as the negative control and baseline of activity. Using a type of inducible reporter, gain-of-signal activity can be used to understand changes in the reporter gene as they relate to the gene TP53. Furthermore, this assay endpoint can be referred to as a primary readout, because this assay has produced multiple assay endpoints where this ratio serves a reporter gene function to understand target activity. To generalize the intended target to other relatable targets, this assay endpoint is annotated to the DNA binding intended target family, where the subfamily is tumor suppressor.
Thawing Method: Place 14 mL of pre-warmed thaw medium into a 15 mL of conical tub. Remove the vial of cells to be thawed from liquid nitrogen and thaw rapidly by placing at 37C in a water bath with gentle agitation for 1-2 minutes. Decontaminate the vial by wiping with 70% ethanol before opening in a biological safety cabinet. Transfer the vial contents drop-wise into 14 mL of thaw medium in a sterile 15-mL conical tub. Centrifuge cells at 900 rpm for 4 minutes and resuspend in thaw medium. Transfer contents to the T75 tissue culture flask containing Thaw Medium and place flask in a humidified 37C/5% CO2 incubator. Switch to growth medium at first passage.Propagation Method: Aspirate medium, rinse once in DPBS, add 0.25% Trypsin/EDTA and swirl to coat the cell evenly. Add an equal volume of Growth Medium to inactivate Trypsin after 2-3 minutes incubation at 37C. Centrifuge cells at 900 rpm for 4 minutes and resuspend in growth medium. Cell should be passage or fed at least twice a week.Assay Protocol: Harvest cells from culture in growth medium and resuspend in assay medium. 2.2 Dispense 4000 cells/5 uL/well into 1536-well black/clear bottom plates using a Multidrop dispenser. After the cells were incubated at 37C for 5 hours, 23 nL of compounds dissolved in DMSO were transferred to the assay plate by a PinTool resulting in a 217-fold dilution. Incubate the plates for 16 hours at 37C, 5% CO2. Add 1 uL of 6X LiveBLAzer FRET B/G (CCF4-AM) Substrate Mixture to each well using a BioRAPTR dispenser and incubate the plates at room temperature for 2 hours. Measure fluorescence intensity at 460 and 530 nm emission and 405 nm excitation by an Envision detector. Data is expressed as the ratio of 460nm/530nm emissions. Add 4 uL of Cell-titer Glo to each well using BioRAPTR and incubate the plates at room temperature for 2 hours. Measure fluorescence intensity by a VewLux plate reader.
In the case of Cc1cc(O)c(C(C)(C)C)cc1C(C)(C)C, the AC50 is reported as 44.8 µM (active).
With CCCCC(CC)COC(=O)c1ccc(N(C)C)cc1 (stereo not given) the outcome was “inactive”.
CCOC(=O)C1CC(=O)C(=C(O)C2CC2)C(=O)C1 (stereo not given) was tested, and the outcome was “inactive”.
With CC(C)(C)C(=O)C1C(=O)c2ccccc2C1=O the outcome was “inactive”.
For Cc1cc(=O)[nH]c(C(C)C)n1, the outcome was “inactive”.
In the case of CCc1cc(Cc2cc(CC)c(N)c(CC)c2)cc(CC)c1N, the outcome is reported as “inactive”.
COC(=O)c1ccc(C=O)cc1 was tested, and the outcome was “inactive”.
With CCCCOC(=O)[C@H](C)O the outcome was “inactive”.
CCOC(=O)CCC(C)=O was tested, and the outcome was “inactive”.
In the case of CCCCCCCCn1sc(Cl)c(Cl)c1=O, the outcome is reported as “inactive”.
O=C(c1ccccc1)c1ccc(O)cc1O was tested, and the outcome was “inactive”.
With CCC(=O)OC(C)c1ccccc1 (stereo not given) the outcome was “inactive”.
C[C@]12CC[C@H]3C(=CCc4cc(O)ccc43)[C@@H]1CCC2=O was tested, and the outcome was “inactive”.
With CC(C)OC=O the outcome was “inactive”.
With O=S(=O)(O)c1ccc(Cl)cc1 the outcome was “inactive”.
CO[Si](CCCOCC1CO1)(OC)OC (stereo not given) was tested, and the outcome was “inactive”.
In the case of CC(C)Nc1ccc(NC(C)C)c2c1C(=O)c1ccccc1C2=O, the outcome is reported as “inactive”.
F[Si-2](F)(F)(F)(F)F was tested, and the outcome was “inactive”.
Cc1ccc([N+](=O)[O-])c(C)c1 was tested, and the outcome was “inactive”.
In the case of O=C1C=CC(=O)N1c1ccc(Cc2ccc(N3C(=O)C=CC3=O)cc2)cc1, the AC50 is reported as 68 µM (active).
CSc1ccc(Cl)cc1 was tested, and the outcome was “inactive”.
CCC/C=C/CO was tested, and the outcome was “inactive”.
In the case of CCC(C)CO (stereo not given), the outcome is reported as “inactive”.
For C=CCOC(=O)CC(C)C, the outcome was “inactive”.
In the case of CCN=C1C=CC(=C(c2ccc(N(CC)CC)cc2)c2ccc(N(CC)CC)cc2)c2ccccc21, the AC50 is reported as 50 µM (active).
CCCCCC/C=C/CCCCCCCC(=O)O was tested, and the outcome was “inactive”.
For CN(N=O)C(=O)N[C@@H]1[C@@H](O)[C@H](O)[C@@H](CO)O[C@@H]1O, the outcome was “inactive”.
For Cc1ccc(O)c(-n2nc3ccccc3n2)c1, the outcome was “inactive”.
In the case of O=C1C=CC(=O)N1c1ccccc1, the AC50 is reported as 77.5 µM (active).
In the case of OCC1CCCO1 (stereo not given), the outcome is reported as “inactive”.
With CC(C)OC(=O)COc1ccc(Cl)cc1Cl the outcome was “inactive”.
For CCC(Cc1c(I)cc(I)c(N)c1I)C(=O)O (stereo not given), the outcome was “inactive”.
In the case of CCCCCCCC/C=C\CCCCCCCC(=O)N(C)CC(=O)O, the AC50 is reported as 83.7 µM (active).
For Brc1nc2ccccc2s1, the outcome was “inactive”.
In the case of CC(C)CC=C(C=O)c1ccccc1, the outcome is reported as “inactive”.
Cc1ccc2c(c1)OCC(=O)CO2 was tested, and the outcome was “inactive”.
With O=C1c2c(O)ccc(Nc3ccc(CCO)cc3)c2C(=O)c2c([N+](=O)[O-])ccc(O)c21 the outcome was “inactive”.
For CCCCCCCCCCCCCCCCC, the outcome was “inactive”.
With CCN=c1cc2oc3cc(NCC)c(C)cc3c(-c3ccccc3C(=O)OCC)c-2cc1C the AC50 was 35.8 µM (active) and 44.5 µM (active).
In the case of CC(=O)CCC(C)C, the outcome is reported as “inactive”.
